Measurements: ChEMBL document CHEMBL4513216, “Probing the Open Global Health Chemical Diversity Library for Multistage-Active Starting Points for Next-Generation Antimalarials” (ACS Infect Dis, 2020)
In all, about 69,000 compounds went through this assay and about 8,600 (12%) showed an effect of 50% or more. This is one part of a sample in which strong results are shown more often than they occur.

Tested on: Plasmodium berghei
Assay: Screen against P. berghei liver stage (PbLuc), transformed with Luciferase, at 10uM
Assay type: functional, HepG2
Conditions: tested at 10 uM

Row | Structure (SMILES) | INHIBITION [%]
1 | Cc1cc(NC(C)c2n[nH]c(C)n2)n2nc(C)c(C)c2n1 (stereo unspecified) | 18.4
2 | CN(Cc1ccc(N(C)C)cc1)C(=O)CSc1ccc(Br)cc1 | 79.1
3 | CCN(CC)c1ccc(C(=O)N2CCCC2Cn2cc(C)cn2)cn1 (stereo unspecified) | -4.75
4 | CNc1cc(C2CCCN(Cc3ccccc3OCC(=O)O)C2)ccn1 (stereo unspecified) | 18.3
5 | O=C(NCCN1CCCC1)Nc1cc(C(=O)N2CCOCC2)ccc1Cl | 67.5
6 | CC(C)n1cnc2c1C(C(=O)N1CCOCC1)N(CC1CC1)CC2 (stereo unspecified) | -49.1
7 | CCCC1CCCN(C(=O)Nc2cccnc2OC)CC1 (stereo unspecified) | 81.6
8 | COc1cccc(-c2nc3c([nH]2)CC(C)(C)CNC3=O)c1OC | 30.7
9 | COCc1nc(C(=O)N2CCCC2c2cc(C)no2)cs1 (stereo unspecified) | -3.2
10 | CCc1noc(C(C)N2CCN(CC)CC2)n1 (stereo unspecified) | -54.6
11 | O=C(c1n[nH]cc1Cl)N1CCOCC1 | 39.1
12 | Cc1ncsc1CN1C[C@@H]2CCCO[C@@H]2[C@H](N(C)C(C)C)C1 | 50.7
13 | Cc1cc(C[C@@H]2COC[C@H]2NCc2ccc(C(C)C)cc2)on1 | 28
14 | CCc1nc2ccccc2c(=O)n1CC1(O)CCN(C(=O)COC)CC1 | 7.52
15 | CN1[C@@H]2CC[C@H]1CN(C(=O)c1sccc1S(N)(=O)=O)CC2 | 8.74
16 | Cc1nc(C)c(C(=O)N2CCC(O)(Cn3ccc4ccncc43)CC2)s1 | -57.4
17 | CC(C)C(=O)N1CCCC1C(=O)Nc1ccc(F)c(F)c1 (stereo unspecified) | 21.7
18 | Cc1ccc(-c2cc(CN(CC(N)=O)CC(C)C)on2)cc1 | 57.8
19 | Cc1nc(N(C)C2CCCCC2)ncc1C(C)NC(=O)c1cccnc1 (stereo unspecified) | 77.5
20 | N#Cc1cc(NC(=O)c2ccsc2)ccc1N1CCC(O)CC1 | 35.1
21 | CC(C)c1[nH]c2ncccc2c1CN1CCN(S(=O)(=O)N(C)C)CC1 | -33.6
22 | CCn1cc(CN2CCN(C(=O)c3cc(Br)cs3)CC2)c(C)n1 | 38.3
23 | CCOc1ccnc(N2CCN(C(=O)c3ccoc3C)CC2)n1 | -13.5

Row | Structure (SMILES) | INHIBITION [%]
24 | Cc1cc(NC(=O)CN2CCN(c3nccs3)C(C)C2)no1 (stereo unspecified) | 19.2
25 | O=C(NCCO)c1cc(-c2ccc3c(c2)CCO3)n[nH]1 | 5.85
26 | O=C(CN1CCc2sccc2C1)Nc1ccnc2ccnn12 | 82.2
27 | O=C(CCc1cn[nH]c1)N1C[C@@H](CN2CCCCCC2)[C@@H](CO)C1 | 36.6
28 | OC(CNCc1nnc2ccccn12)c1ccc2c(c1)OCCCO2 (stereo unspecified) | 17
29 | c1cc(CN2CCC(c3nnc4n3CCCCC4)CC2)c2nonc2c1 | 64.4
30 | CC(CNCc1ccc2c(c1)n(C)c(=O)n2C)Oc1ccccn1 (stereo unspecified) | -8.51
31 | O=c1[nH]cc(Nc2ccc(Cl)cc2)c(=O)[nH]1 | 15.4
32 | Cc1cccc(N2CCN(CCC(=O)NCc3cccnc3)CC2)c1 | 27.6
33 | NCC1CCC(C(NC(=O)c2ccccn2)c2ccccn2)CC1 (stereo unspecified) | 24.4
34 | Fc1ccc(CN2CCC(c3n[nH]c4ncccc34)CC2)cc1F | 3.45
35 | CCOC(=O)CNC(=O)NCc1cccn1Cc1ccccc1C | -21.3
36 | CCC(CC)(CNC(=O)OC(C)(C)C)NC(=O)C1CC1 | -120
37 | c1cncc(COC[C@@H]2CCC[C@@]23CNCCO3)c1 | 24
38 | CC(C)Cn1cc2nc(N)[nH]cc-2c1=O | 29.2
39 | Cc1cc(OC(F)F)c(C(=O)N2CCN(C3CC3)CC2)s1 | -3.47
40 | O=C(Cc1cccnc1)N1CCCC2(CCN(C3CCOCC3)C2)C1 (stereo unspecified) | -62.2
41 | CC(C)CCN1CCc2[nH]nc(C(=O)N3CC=CC3)c2C1 | 50.3
42 | CN(C)c1nc2n(c(=O)n1)CCN2C(=O)Nc1ccc(Cl)c(Cl)c1 | 28.4
43 | O=C(CN(Cc1cccnc1)CC1CCCO1)Nc1ccc(F)cc1 (stereo unspecified) | 21.6
44 | CC1CCC(NC(=O)c2nn(C)cc2Br)CC1 (stereo unspecified) | 65.2
45 | Cc1cc(C)nc(NC2CCN(CCOC(C)C)CC2)n1 | 43.9
46 | CN(C)c1ncccc1CNC(=O)N1CCCC1c1cccs1 (stereo unspecified) | 4.71

Row | Structure (SMILES) | INHIBITION [%]
47 | CN(C(=O)NCCN1CCOCC1)C1CCN(c2ccccc2)C1=O (stereo unspecified) | 13.375
48 | CCOc1cc(/C=C/c2ncc(C(=O)O)s2)cc(Br)c1O | -13.3
49 | Cc1ccoc1C(=O)N1CCc2ccc(=O)n(CCN(C)C)c2CC1 | -16.2
50 | CCc1ccc(NC(=O)c2n[nH]c(-n3cnnc3)n2)cc1 | 25.9
51 | COc1c(C)cnc(CSc2nnc(N3CCCC3)s2)c1C | 32.9
52 | CC(O)CN1CCN(Cc2cccc(C(=O)N3CCCCC3)c2)CC1 (stereo unspecified) | 37.9
53 | Cc1csc(CNCc2c(C)nn(C)c2N2CCOCC2)n1 | -19.7
54 | Cn1cc(S(=O)(=O)N2CCCC2Cn2ccnc2)cc1C(N)=O (stereo unspecified) | 39.9
55 | CC(=O)NCCNC(=O)CNC1CCCN(c2ccc(C)nn2)C1 (stereo unspecified) | 47
56 | O=C(COC1CCCC1)NCCCn1nc2ccccn2c1=O | -24.6
57 | Cc1nn(CCC#N)c(C)c1CCC(=O)N(C)Cc1ccc(F)cc1F | 78.3
58 | Cc1ccc(NC(=O)C(C)n2ccc(C(F)(F)F)n2)nc1 (stereo unspecified) | 20.9
59 | COCCC(=O)Nc1nccn1Cc1ccc(Br)cc1 | 23.9
60 | c1cc(CN2C[C@H](OCC3CCOCC3)[C@H]3COC[C@H]32)cs1 | 9.65
61 | O=C(CNC(=O)Nc1c(F)cc(F)cc1-c1ccccc1)NC1CC1 | 3.93
62 | Cc1nc(C)c(C(=O)N2Cc3ccccc3OCC2Cn2ccnc2)s1 (stereo unspecified) | 51.7
63 | Cc1occc1C(=O)N1CCC2(CC1)C(c1cnn(C)c1)CC(=O)N2C (stereo unspecified) | 31.3
64 | CC(C)N1CCO[C@H]2CN(C(=O)c3ccoc3)C[C@H]21 | 38.7
65 | Cn1ccc(C(=O)N2CCCC2c2cc(CCO)[nH]n2)n1 (stereo unspecified) | 28.69
66 | CCOc1ncccc1CNC(=O)N1CCC(n2cncn2)CC1 | 11.4
67 | CCN(CC1CCOC1)C(=O)c1ccccc1N1CCOCC1 (stereo unspecified) | 26.8
68 | Cc1cc(C)n(CCCNC(=O)NCc2c(C)cc(C)[nH]c2=O)n1 | 38.9
69 | Cn1cc(C(=O)N2CC[C@@H]3[C@@H]2CCN3Cc2cccc(F)c2)cn1 | 43.2

Row | Structure (SMILES) | INHIBITION [%]
70 | CC(C)c1n[nH]c(C2CN(CCc3cccs3)CCO2)n1 (stereo unspecified) | -21.9
71 | Cc1cc(C)n(CC2CCCCN2C(=O)c2ccc3[nH]nnc3c2)n1 (stereo unspecified) | 20.9
72 | c1nc2c(c(C3CC3)n1)CCN(Cc1ccc3c(c1)OCO3)CC2 | 21.8
73 | CCOCCCn1c(NC(=O)c2ccnc(C)n2)nc2ccccc21 | 25.4
74 | CCc1noc(CCC(=O)N[C@@H]2CC[C@@H](n3ccnc3C)[C@@H]2O)n1 | 56.8
75 | CCC(=O)N1CCCC1c1n[nH]cc1-c1ccccc1F (stereo unspecified) | -6.73
76 | COCC1CC2(CCN(c3ccc(C)nn3)CC2)CN1C(C)C (stereo unspecified) | 16.8
77 | CCC1(CC)C(=O)NC(=O)N/C1=N/c1cccc(OC)c1 | 58.2
78 | NCC1[C@H]2CN(Cc3cccc(Cl)c3)C[C@@H]12 (stereo partly specified) | 13.7
79 | Cc1noc(C)c1C(=O)NCc1cccnc1N(C)C | -25.66
80 | O=C(c1ccncn1)N1C[C@H]2CCC[C@@]2(COCC2CCOCC2)C1 | 64.9
81 | CCC(CC)C(=O)NS(=O)(=O)c1ccc(C#N)cc1C(F)(F)F | 11.9
82 | Cc1cc(-c2cnc(NC3CC3)nc2-c2ccc(C)o2)on1 | 39.2
83 | CC(C)COC(C)C(=O)NCc1ccccc1Cn1ccnc1 (stereo unspecified) | 32.3
84 | COCCNC(=O)Cn1cc(OCc2ccccc2)c(=O)cc1CO | -8.66
85 | Cc1cnc(NC(C)Cc2cccnc2)nc1N(C)C (stereo unspecified) | 55
86 | Cc1nc(C)n(CC2CCCN2Cc2nc(C)c3ccccc3n2)n1 (stereo unspecified) | 17.4
87 | CC(C)c1cc(C(=O)N2CCOC3(CCNCC3)C2)no1 | 28.2
88 | Cc1nn(C)cc1C(=O)Nc1cccc(CN2CCC(CO)CC2)c1 | 44.2
89 | CNS(=O)(=O)c1ccc(CNC(=O)C2CN(C)CCO2)cc1 (stereo unspecified) | 50
90 | CCCn1nccc1C(=O)Nc1nc(C)c(C)s1 | -9.44
91 | COc1ccc(C2(NC(=O)c3ccc(=O)n(C)n3)CCCC2)cc1 | 17.7
92 | Cc1csc(C2CCCN(C(=O)Cn3ccccc3=O)C2)n1 (stereo unspecified) | -17.6

Row | Structure (SMILES) | INHIBITION [%]
93 | O=C(Nc1ccccn1)C1CC(=O)N(Cc2ccccn2)C1 (stereo unspecified) | -87.6
94 | CN(C)C(=O)CN1C(=O)[C@@H]2CC[C@H]1CN(Cc1ccccc1C#N)C2 | 23.9
95 | Cc1ccc2cc(C(=O)N3CCC(O)(C(F)(F)F)CC3)ccc2n1 | 51.7
96 | NC(=O)c1cc(C2CCCN(CCOc3cccc(F)c3)C2)n[nH]1 (stereo unspecified) | 43.48
97 | O=C(NCC1CC1)C1CN(c2ncccn2)Cc2ccnn2C1 (stereo unspecified) | 31.2
98 | COCCN1CCC2(COCc3cnc(N4CCOCC4)nc32)C1 (stereo unspecified) | 52.3
99 | O=C(c1cccnc1)N1CCCC(c2ccnc3nccn23)C1 (stereo unspecified) | 9.3875
100 | COc1ccc2cc(C(=O)N3CC[C@H](CO)[C@H](O)C3)n(C)c2c1 | 27.6
101 | COCCN1CCC2(CC1)CN(C(=O)c1ccco1)CCO2 | 51.9
102 | CCOCC1CN(S(=O)(=O)CC)Cc2cnn(CC3CC3)c21 (stereo unspecified) | 31.7
103 | Cc1nc(NCCSc2ccccn2)c2c(C)noc2n1 | 13.5
104 | O=C(CCNC(=O)c1cnccn1)Nc1ncc[nH]1 | 59.1
105 | CCn1cncc1CN(Cc1ccc(OC)cc1OC)CC1CCCO1 (stereo unspecified) | 41.2
106 | CS(=O)(=O)N1CCC2(CC1)c1ccccc1[C@@H](N1CCSCC1)[C@@H]2O | 24.4
107 | CN1CCCc2c1nc1c(c2N)CCCC1 | 7.38
108 | CNC(=O)[C@@]12CCO[C@@H]1CCN(S(=O)(=O)c1ccc(C)cc1)C2 | 21.8
109 | CN(C)C(=O)c1ccc(C2CCCN2C(=O)c2ccccc2N(C)C)s1 (stereo unspecified) | 39.1
110 | O[C@@H]1C[C@H]2CN(Cc3ccsc3)[C@@H](Cc3ccccc3)CN2C1 | 39.3
111 | Cc1cc(N(C)C)nc(N2CCN(Cc3nccn3C)CC2)n1 | -87
